Reference: PubChem BioAssay (NCI)
This is part of a sample that, as a whole, favours compounds with a hit. Of some 83,000 tested, about 20% had one in any assay.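 In brief: 96-well plates, 48 h treatment, single concentration, percent growth endpoint.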 Active and inactive are the calls of the source. The calls were made as follows: active = growth percent below 10; inactive = the rest.

What was measured:
Test in all cases: NCI-60 one-dose screen, 48 h (100 = growth as untreated, 0 = no growth, -100 = all killed)
Settings in all cases: 10 µM unless noted
DU-145 prostate = test system: DU-145 prostate
K-562 leukemia = test system: K-562 leukemia
MALME-3M melanoma = test system: MALME-3M melanoma
MDA-MB-231 breast = test system: MDA-MB-231 breast
RXF 393 renal = test system: RXF 393 renal
SF-268 CNS = test system: SF-268 CNS
SF-295 CNS = test system: SF-295 CNS
SF-539 CNS = test system: SF-539 CNS
UACC-257 melanoma = test system: UACC-257 melanoma
M14 melanoma = test system: M14 melanoma
HCT-15 colon = test system: HCT-15 colon
HT29 colon = test system: HT29 colon
SNB-75 CNS = test system: SNB-75 CNS
SNB-19 CNS = test system: SNB-19 CNS
U251 CNS = test system: U251 CNS
PC-3 prostate = test system: PC-3 prostate
SK-MEL-5 melanoma = test system: SK-MEL-5 melanoma
UACC-62 melanoma = test system: UACC-62 melanoma
LOX IMVI melanoma = test system: LOX IMVI melanoma
SK-MEL-28 melanoma = test system: SK-MEL-28 melanoma

Measured: growth

CC(=O)N1CCN(CCNC(=O)n2cc(-c3ccncc3)c(-c3ccc(O)c(Cl)c3)n2)CC1
inactive: DU-145 prostate 105% | K-562 leukemia 91.8% | MALME-3M melanoma 90.6% | MDA-MB-231 breast 107% | RXF 393 renal 120% | SF-268 CNS 107% | SF-295 CNS 130% | SF-539 CNS 101% | UACC-257 melanoma 103% | M14 melanoma 70.2% | HCT-15 colon 118% | HT29 colon 103% | SNB-75 CNS 81.4% | SNB-19 CNS 120% | U251 CNS 110% | PC-3 prostate 171% | SK-MEL-5 melanoma 107% | UACC-62 melanoma 91.3% | LOX IMVI melanoma 109% | SK-MEL-28 melanoma 85.5%

O=C(/C=C\c1ccccc1Cl)c1ccccc1
inactive: DU-145 prostate 101% | K-562 leukemia 102% | MALME-3M melanoma 98.9% | MDA-MB-231 breast 91.7% | RXF 393 renal 89.7% | SF-268 CNS 93.4% | SF-295 CNS 75.2% | SF-539 CNS 103% | UACC-257 melanoma 119% | M14 melanoma 101% | HCT-15 colon 89.9% | HT29 colon 92.3% | SNB-75 CNS 86.7% | SNB-19 CNS 94.9% | U251 CNS 79.3% | PC-3 prostate 93.8% | SK-MEL-5 melanoma 92.2% | UACC-62 melanoma 89.7% | LOX IMVI melanoma 82.1% | SK-MEL-28 melanoma 110%

Oc1ccc(CN(Cc2ccc(C(F)(F)F)cc2)Cc2ccc(O)c3ncccc23)c2cccnc12
inactive: DU-145 prostate 24.1% | MALME-3M melanoma 23.7% | MDA-MB-231 breast 48.4% | RXF 393 renal 11.2% | SF-268 CNS 25.6% | SF-539 CNS 15.2% | HCT-15 colon 20.5% | HT29 colon 11.3% | SNB-75 CNS 33.5% | SNB-19 CNS 30.8% | PC-3 prostate 12.9% | LOX IMVI melanoma 18.7% | SK-MEL-28 melanoma 32.3%
active: K-562 leukemia 8.17% | SF-295 CNS 6.95% | UACC-257 melanoma -27.7% | M14 melanoma 3.46% | U251 CNS 1.77% | SK-MEL-5 melanoma -32.6% | UACC-62 melanoma -21.3%

CSC1=Nc2c(c(C)c(-c3ccccc3)n2CCCCl)C2=NC(=O)CN12
inactive: DU-145 prostate 94.8% | K-562 leukemia 19.3% | MALME-3M melanoma 82.8% | MDA-MB-231 breast 65.2% | RXF 393 renal 94.7% | SF-268 CNS 77% | SF-295 CNS 43.3% | SF-539 CNS 61.7% | UACC-257 melanoma 83.8% | M14 melanoma 30.8% | HCT-15 colon 64.9% | HT29 colon 23.5% | SNB-75 CNS 21.2% | SNB-19 CNS 81.2% | U251 CNS 51.6% | PC-3 prostate 68.9% | SK-MEL-5 melanoma 50.7% | UACC-62 melanoma 36.7% | LOX IMVI melanoma 49.8% | SK-MEL-28 melanoma 55.9%

CC(=O)OC1CC2C3CCC4C[C@@H](NC(=O)C=C(C)C)CC[C@]4(C)C3CC[C@]2(C)[C@H]1C(C)N(C)C (stereo not given in full)
active: K-562 leukemia -37.5% | MALME-3M melanoma -54% | MDA-MB-231 breast -36.1% | RXF 393 renal -64.6% | SF-268 CNS -63% | SF-295 CNS -37.6% | SF-539 CNS -76.5% | UACC-257 melanoma -58.4% | M14 melanoma -59.9% | HCT-15 colon -38.7% | HT29 colon -20.9% | SNB-75 CNS 8.51% | SK-MEL-5 melanoma -95.2% | UACC-62 melanoma -52.6% | LOX IMVI melanoma -15% | SK-MEL-28 melanoma -91.3%
inactive: DU-145 prostate 31.6% | SNB-19 CNS 49.2% | U251 CNS 11.5% | PC-3 prostate 13.1%

COc1ccc(Oc2[nH]n(C3=Nc4ccccc4Sc4ccccc43)c(=O)c2C#N)cc1
inactive: DU-145 prostate 104% | K-562 leukemia 125% | MALME-3M melanoma 169% | MDA-MB-231 breast 95.6% | RXF 393 renal 94.2% | SF-268 CNS 88.3% | SF-295 CNS 99.2% | SF-539 CNS 96.7% | UACC-257 melanoma 104% | M14 melanoma 104% | HCT-15 colon 101% | HT29 colon 113% | SNB-75 CNS 121% | SNB-19 CNS 101% | U251 CNS 107% | PC-3 prostate 82.8% | SK-MEL-5 melanoma 84.8% | UACC-62 melanoma 69.9% | LOX IMVI melanoma 95.3% | SK-MEL-28 melanoma 108%

O=C(O)CS(=O)c1ccc(Cl)cc1 (stereo not given)
inactive: DU-145 prostate 109% | K-562 leukemia 81.8% | MALME-3M melanoma 99.8% | MDA-MB-231 breast 118% | RXF 393 renal 103% | SF-268 CNS 109% | SF-295 CNS 94.9% | SF-539 CNS 106% | UACC-257 melanoma 99.3% | M14 melanoma 102% | HCT-15 colon 95.9% | HT29 colon 105% | SNB-75 CNS 103% | SNB-19 CNS 104% | U251 CNS 99.7% | PC-3 prostate 110% | SK-MEL-5 melanoma 102% | UACC-62 melanoma 111% | LOX IMVI melanoma 91% | SK-MEL-28 melanoma 105%

C=CCSc1nnc(COc2ccc3c(C)c(Cc4ccccc4)c(=O)oc3c2C)o1
inactive: DU-145 prostate 106% | K-562 leukemia 96.2% | MALME-3M melanoma 108% | MDA-MB-231 breast 104% | RXF 393 renal 114% | SF-268 CNS 101% | SF-295 CNS 99.9% | SF-539 CNS 101% | UACC-257 melanoma 102% | M14 melanoma 102% | HCT-15 colon 104% | HT29 colon 98.3% | SNB-75 CNS 89.1% | SNB-19 CNS 93.4% | U251 CNS 99% | PC-3 prostate 93.2% | SK-MEL-5 melanoma 101% | UACC-62 melanoma 92.4% | LOX IMVI melanoma 97.6% | SK-MEL-28 melanoma 117%

COc1cccc2c1nc1cccc(OC)c1[n+]2[O-]
inactive: DU-145 prostate 13.8% | K-562 leukemia 39.8% | MALME-3M melanoma 16.4% | MDA-MB-231 breast 78.5% | SF-268 CNS 36.9% | SF-295 CNS 36.7% | SF-539 CNS 25.2% | UACC-257 melanoma 58.2% | HCT-15 colon 47.4% | HT29 colon 53.9% | SNB-75 CNS 58.3% | SNB-19 CNS 46.9% | U251 CNS 46.6% | PC-3 prostate 73.2% | SK-MEL-5 melanoma 62% | UACC-62 melanoma 39.6% | LOX IMVI melanoma 31.9% | SK-MEL-28 melanoma 103%
active: RXF 393 renal -39.6% | M14 melanoma -3.49%

O=C(CCCC(=O)Nc1ccc(Cn2nnc3cc(Cl)c(Cl)cc32)cc1)Nc1ccc(CN2N=NC3C=C(Cl)C(Cl)=CC32)cc1 (stereo not given)
inactive: DU-145 prostate 93.3% | K-562 leukemia 67% | MALME-3M melanoma 97% | MDA-MB-231 breast 76.4% | RXF 393 renal 93.7% | SF-268 CNS 78.1% | SF-295 CNS 71.9% | SF-539 CNS 88.2% | UACC-257 melanoma 81.1% | M14 melanoma 87.2% | HCT-15 colon 97.3% | HT29 colon 86.5% | SNB-75 CNS 70.3% | SNB-19 CNS 86.2% | U251 CNS 84.2% | PC-3 prostate 60.2% | SK-MEL-5 melanoma 89.8% | UACC-62 melanoma 62.3% | LOX IMVI melanoma 78.8% | SK-MEL-28 melanoma 103%

CN1CCN(Cc2ccc(NC(=O)c3cncc(C#Cc4c(N)ncc5ccc(F)cc45)c3)cc2C(F)(F)F)CC1
inactive: DU-145 prostate 46.2% | SF-268 CNS 35.7% | SF-295 CNS 52.2% | HCT-15 colon 25.9% | SNB-75 CNS 15.5% | SNB-19 CNS 74.3% | U251 CNS 43.3% | PC-3 prostate 43.7% | UACC-62 melanoma 22.8%
active: K-562 leukemia -33.4% | MALME-3M melanoma -80.7% | MDA-MB-231 breast -38.4% | RXF 393 renal -73.8% | SF-539 CNS -68.2% | UACC-257 melanoma -55.9% | M14 melanoma -73.7% | HT29 colon -60.1% | SK-MEL-5 melanoma -93.1% | LOX IMVI melanoma -8.63% | SK-MEL-28 melanoma -84.9%

CC(C)(C)c1ccc([I+]c2ccc(C(C)(C)C)cc2)cc1
inactive: SF-295 CNS 23.7% | SF-539 CNS 21.2% | HCT-15 colon 69.4% | HT29 colon 11% | SNB-75 CNS 18.7% | SNB-19 CNS 13.8%
active: DU-145 prostate -89.1% | K-562 leukemia 1.42% | MALME-3M melanoma -61.2% | MDA-MB-231 breast -30.3% | RXF 393 renal 0.632% | SF-268 CNS 1.36% | UACC-257 melanoma 1.08% | M14 melanoma 2.73% | U251 CNS 3.28% | PC-3 prostate 0.197% | SK-MEL-5 melanoma -94.7% | UACC-62 melanoma -42.2% | LOX IMVI melanoma -88% | SK-MEL-28 melanoma 6.31%

O=C1/C(=N\c2cc(=O)[nH]n2S(=O)(=O)c2ccccc2)Nc2ccccc21
inactive: DU-145 prostate 108% | K-562 leukemia 98.7% | MALME-3M melanoma 95.1% | MDA-MB-231 breast 96.5% | RXF 393 renal 101% | SF-268 CNS 97.6% | SF-295 CNS 101% | SF-539 CNS 94.8% | UACC-257 melanoma 123% | M14 melanoma 91.1% | HCT-15 colon 100% | HT29 colon 109% | SNB-75 CNS 81.2% | SNB-19 CNS 99.8% | U251 CNS 105% | PC-3 prostate 87% | SK-MEL-5 melanoma 98.6% | UACC-62 melanoma 97.6% | LOX IMVI melanoma 92.4% | SK-MEL-28 melanoma 116%

Cc1nnc(/N=C2\NC(=O)/C(=C/C=C/c3ccccc3)S2)s1
inactive: DU-145 prostate 57.5% | K-562 leukemia 36% | MALME-3M melanoma 54.1% | MDA-MB-231 breast 71.4% | RXF 393 renal 69.2% | SF-268 CNS 51.9% | SF-295 CNS 32.5% | SF-539 CNS 64.9% | UACC-257 melanoma 75.3% | M14 melanoma 49.8% | HCT-15 colon 37% | HT29 colon 92.8% | SNB-75 CNS 66.5% | SNB-19 CNS 53.7% | U251 CNS 49.5% | PC-3 prostate 39.2% | SK-MEL-5 melanoma 44.2% | UACC-62 melanoma 46.1% | LOX IMVI melanoma 44.3% | SK-MEL-28 melanoma 59.8%

COC(=O)c1ccc2[nH]c(O)c(C(=Nc3ccc(N(C)C(=O)CN4CCN(C)CC4)cc3)c3ccc([N+](=O)[O-])cc3)c2c1
active: K-562 leukemia 1.99% | MALME-3M melanoma -1.29%
inactive: DU-145 prostate 47.3% | MDA-MB-231 breast 70.2% | RXF 393 renal 33.9% | SF-268 CNS 45.3% | SF-295 CNS 55.2% | SF-539 CNS 38.9% | UACC-257 melanoma 85.4% | M14 melanoma 32.1% | HCT-15 colon 73% | HT29 colon 38% | SNB-75 CNS 54.7% | SNB-19 CNS 80.1% | U251 CNS 42.6% | PC-3 prostate 35.1% | SK-MEL-5 melanoma 49.4% | UACC-62 melanoma 52.7% | LOX IMVI melanoma 46.2% | SK-MEL-28 melanoma 64.9%
